Here are results for 36 molecules from PubChem BioAssay (NCATS).

Records with an inconclusive call do not appear. Entries that show only a call come without a potency. Activity calls are given as the source filed them. The call rests on the fitted dose curve; in most records, active means well fitted inhibition curve with a large enough effect; inconclusive means small, poorly fitted or top-dose-only effect, or effect the other way; inactive means flat fitted curve, though single readings scatter.

Sequence of ATP-dependent 6-phosphofructokinase (Trypanosoma brucei brucei) (O15648 whole entry, looked up): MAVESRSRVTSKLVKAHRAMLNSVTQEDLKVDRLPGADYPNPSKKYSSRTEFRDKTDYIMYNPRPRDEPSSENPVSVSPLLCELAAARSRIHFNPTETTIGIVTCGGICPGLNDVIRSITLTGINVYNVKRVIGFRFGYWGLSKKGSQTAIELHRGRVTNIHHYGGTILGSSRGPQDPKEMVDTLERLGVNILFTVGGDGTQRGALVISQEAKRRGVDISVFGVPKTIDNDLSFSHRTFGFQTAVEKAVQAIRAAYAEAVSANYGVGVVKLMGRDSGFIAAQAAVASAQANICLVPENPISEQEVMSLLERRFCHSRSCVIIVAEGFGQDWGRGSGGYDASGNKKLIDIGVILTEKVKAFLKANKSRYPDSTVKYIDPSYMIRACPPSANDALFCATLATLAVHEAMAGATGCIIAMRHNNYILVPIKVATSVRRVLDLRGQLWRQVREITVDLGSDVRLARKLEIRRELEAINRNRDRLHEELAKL

This experiment has as its target ATP-dependent 6-phosphofructokinase (Trypanosoma brucei brucei) (UniProt O15648). Put plainly: qHTS Assay to Find Inhibitors of T. brucei phosphofructokinase: hit validation (AID 492961).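 Further: luminescence reports ADP formed as PFK phosphorylates fructose-6-phosphate with ATP.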 The settings on record: T. brucei PFK, ADP-Glo luminescence; series mostly up to 51.4 µM. An outline of the steps: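 PFK 1.25 nM, F6P 0.5 mM, ATP 0.1 mM, MgCl2 5 mM, 0.1 M TEA pH 8.0, Tween20 0.01%, BSA 0.1%; 45 min RT. ADP-Glo two-step detection, luminescence. qHTS titration; curve fitting with curve-class categorization.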
In general terms: In qHTS, concentration-response curves come from the screen itself.
For the molecule `S=C1SCN(Cc2ccccc2)CN1Cc1ccccc1`, the Potency entry was “inactive”.
Consider `CCC(Cc1c(I)cc(I)c(O)c1I)C(=O)O` (stereo unspecified), for which the Potency result was “inactive”.
With `O=C1CCC(=O)N1CO` the entry was “inactive”.
The entry for `CCCC(=O)O` is “inactive”.
The entry for `C=CC(C)(O)CC/C=C(\C)CCC=C(C)C` (stereo unspecified) is “inactive”.
As for `CCC(O)c1ccccc1` (stereo unspecified), the Potency entry is “inactive”.
With `CC/C=C\C/C=C\C/C=C\C/C=C\C/C=C\CCCC(=O)O` the entry was “inactive”; with `CC(=O)Nc1c(I)c(C(=O)O)c(I)c(N(C)C(C)=O)c1I`, “inactive”; with `FCOC(C(F)(F)F)C(F)(F)F`, “inactive”.
With `C[C@]12CCC(=O)C[C@@H]1CC[C@@H]1[C@@H]2CC[C@]2(C)C=CC[C@@H]12` the entry was “inactive”; with `FC(F)(F)C(F)(F)C(F)(F)C(F)(F)C(F)(F)C(F)(F)F`, “inactive”; with `Oc1ccc(Cl)c2c1CCC2`, “inactive”.
With `CC(=O)Nc1ccc(OC(=O)c2ccccc2O)cc1` the entry was “inactive”; with `CCCC(CCC)C(=O)OC1C[C@H]2CC[C@@H](C1)[N+]2(C)C` (stereo partly specified), “inactive”; with `COc1ccc(C(=O)c2ccc(C)cc2)c(O)c1`, “inactive”.
`CC(=O)Nc1ccc(OC(C)=O)cc1`: the Potency result is “inactive”.
With `CCN(CC)CCOC(=O)c1cccnc1` the entry was “inactive”.
The entry for `N#Cc1ccc2c(c1)N(CCCN1CCC(O)CC1)c1ccccc1S2` is “inactive”.
With `CCOc1ccc(NC(=S)Nc2ccc(OCC)cc2)cc1`, the Potency result is “inactive”.
With `O=C(O)c1ccc(NC(=O)[C@H](Cc2ccc(O)cc2)NC(=O)c2ccccc2)cc1` the entry was “inactive”; with `CCCCCCCCCCCCOCCCN`, “inactive”; with `[O]=[Bi][O][Bi]=[O]`, “inactive”.
The entry for `CCC(C)[C@@H](N)C(=O)O` (stereo partly specified) is “inactive”; for `COc1ccc(/C=C/C(=O)O)cc1` it is “inactive”; for `CCN(CC)CCC(=O)N1c2ccccc2Sc2ccc(C(F)(F)F)cc21` it is “inactive”.
With `CC(=O)[C@H]1CC[C@H]2[C@@H]3C=CC4=CC(=O)CC[C@@]4(C)[C@H]3CC[C@]12C` the entry was “inactive”.
Regarding `CC(C)OC(=O)Nc1ccc2nc(-c3cscn3)[nH]c2c1`, the Potency entry was “inactive”.
`CC/C(=C(/CC)c1ccc(OP(=O)(O)O)cc1)c1ccc(OP(=O)(O)O)cc1`: the Potency entry was “inactive”.
With `S=C=Nc1ccc(N=C=S)cc1` the entry was “inactive”; with `CN(C)CCOc1ccc(/C(=C(/CCCl)c2ccccc2)c2ccccc2)cc1`, “inactive”; with `O=C1NCCN1c1ncc([N+](=O)[O-])s1`, “inactive”.
Consider `O=C(O)[C@H]1CN(C/C=C/P(=O)(O)O)CCN1`, for which the Potency entry was “inactive”.
The entry for `O=C1CCC(c2ccccc2)(C2CCN(Cc3ccccc3)CC2)C(=O)N1` (stereo unspecified) is “inactive”; for `CCN(CC)CCCC(C)Nc1cc(/C=C/c2ccccc2Cl)nc2cc(Cl)ccc12` (stereo unspecified) it is “inactive”; for `CC(C)CCCC(C)NC(C)C` (stereo unspecified) it is “inactive”.
The entry for `CC12CCC(C1)C(C)(C)C2=O` (stereo unspecified) is “inactive”.
